From PubChem BioAssay (NCI)
The panel holds about 79,000 compounds, 15% with a hit somewhere; the sample as a whole holds those more often. Calls of active or inactive are those of the source. Cut-off read from the data, not from the text of the source: active = growth inhibition above about 70%; inactive = the rest.

Assays:
[1] = NCI Yeast Anticancer Drug Screen. Data for the rad52 strain (AID 147);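 note: 0% = growth of vehicle-treated control cultures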; conditions: S. cerevisiae rad52 mutant growth inhibition, active compounds read high
Procedure, shortened: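 Here a repair-compromised yeast strain receives each compound; its growth is then quantified and normalised to vehicle-only controls.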

[2] = NCI Yeast Anticancer Drug Screen. Data for the wt1 strain (AID 149);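 note: 0% = growth of vehicle-treated wt1 cultures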; conditions: S. cerevisiae wt1 strain (SPY 50644) growth inhibition, active compounds read high
Procedure, shortened: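 Using yeast strain wt1, compound-induced growth inhibition was determined against vehicle-treated cultures.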

[3] = NCI Yeast Anticancer Drug Screen. Data for the rad50EPP+ strain (AID 151);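 note: 0% = growth of vehicle-treated control cultures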; conditions: S. cerevisiae rad50 mutant strain, active compounds read high
Procedure, shortened: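 Read-out is yeast growth inhibition relative to vehicle; cells used were the rad50EPP+ strain.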

[4] = NCI Yeast Anticancer Drug Screen. Data for the mgt1 strain (AID 153); conditions: S. cerevisiae mgt1 mutant growth inhibition, active compounds read high
Procedure, shortened: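 Measured: inhibition of mgt1 yeast growth by compound, normalized to vehicle-treated cultures.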

[5] = NCI Yeast Anticancer Drug Screen. Data for the rad50 strain (AID 155);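 note: 0% = growth of vehicle-only cultures of the same strain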; conditions: S. cerevisiae rad50 strain growth inhibition, active compounds read high
Procedure, shortened: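 Relative growth inhibition (compound vs vehicle) was measured in yeast with a defined repair-gene alteration.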

[6] = NCI Yeast Anticancer Drug Screen. Data for the mec2-1 strain (AID 157); conditions: S. cerevisiae mec2-1 strain, active compounds read high
Procedure, shortened: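 Using mec2-1 yeast: add compound, measure growth, express inhibition versus vehicle-treated cultures.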

[7] = NCI Yeast Anticancer Drug Screen. Data for the rad14 strain (AID 159);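 note: 0% = growth of vehicle-treated control cultures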; conditions: S. cerevisiae rad14 strain growth inhibition, active compounds read high
Procedure, shortened: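 Screen for anticancer potential: a yeast strain altered in DNA damage repair is grown with compound, and reduced growth is quantified against vehicle controls.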

[8] = NCI Yeast Anticancer Drug Screen. Data for the sgs1 mgt1 strain (AID 161);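 note: 0% = growth of cultures given vehicle only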; conditions: S. cerevisiae sgs1 mgt1 strain, active compounds read high
Procedure, shortened: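 Yeast cells carrying a defined DNA-repair defect were exposed to test compounds. Growth inhibition was measured relative to vehicle-treated controls.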

[9] = NCI Yeast Anticancer Drug Screen. Data for the cln2 rad14 strain (AID 165);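 note: 0% = growth equal to vehicle treated cultures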; conditions: S. cerevisiae cln2 rad14 strain, active compounds read high
Procedure, shortened: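 Yeast strain cln2 rad14, bearing defects in cell cycle control and DNA repair, serves as the test system; values reflect growth inhibition compared with vehicle.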

[10] = NCI Yeast Anticancer Drug Screen. Data for the bub3 strain (AID 167); conditions: S. cerevisiae bub3 mutant strain, active compounds read high
Procedure, shortened: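 Screening used yeast with an engineered genetic alteration affecting cell cycle control. Compound-exposed cultures were compared with vehicle cultures, and reduced growth was taken as inhibition.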

[11] = NCI Yeast Anticancer Drug Screen. Data for the wt2 strain (AID 169);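 note: 0% = growth of vehicle-treated yeast cultures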; conditions: S. cerevisiae wt2 strain growth inhibition, active compounds read high
Procedure, shortened: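 Treated yeast vs. vehicle-treated yeast: growth inhibition determined.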

[12] = NCI Yeast Anticancer Drug Screen. Data for the mlh1 strain (AID 171);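 note: 0% = growth of vehicle-treated control cultures of the same strain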; conditions: S. cerevisiae mlh1 strain growth inhibition, active compounds read high
Procedure, shortened: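 A yeast strain with a defined genetic lesion serves as the test organism. Cultures receive compound or vehicle, and growth is measured.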

[13] = NCI Yeast Anticancer Drug Screen. Data for the sgs1 strain (AID 173);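 note: 0% = growth of vehicle-only control cultures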; conditions: S. cerevisiae sgs1 mutant, active compounds read high
Procedure, shortened: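 A genetically defined yeast mutant is incubated with the test compound, and its growth is compared to that of the same strain given vehicle.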

[14] = NCI Yeast Anticancer Drug Screen. Data for the mlh1 rad18 strain (AID 175); conditions: S. cerevisiae mlh1 rad18 strain growth inhibition, active compounds read high
Procedure, shortened: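 Steps: expose repair-defective yeast to compound; measure growth; express inhibition against vehicle-treated controls.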

[15] = NCI Yeast Anticancer Drug Screen. Data for the rad18 strain (AID 177); conditions: S. cerevisiae rad18 mutant growth inhibition, active compounds read high
Procedure, shortened: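 Measured value is growth inhibition of a yeast strain bearing a DNA repair alteration, referenced to vehicle-treated cells.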

[16] = NCI Yeast Anticancer Drug Screen. Data for the CLN2oe strain (AID 163);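 note: 0% = growth of vehicle-only control cultures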; conditions: S. cerevisiae CLN2oe strain, active compounds read high
Procedure, shortened: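 Whole-cell yeast growth assay. A strain engineered for altered cell-cycle control received compound, and inhibition relative to vehicle-treated cultures was recorded.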

[17] = at 5.0 µM (retest, dose inferred, filed as 0.5)
[18] = at 50.0 µM (retest, dose inferred, filed as 5.0)

Measured: growth inhibition

O=C(Cc1ccccc1)NNc1nc(NNC(=O)c2ccncc2)nc(Nc2ccc(Cl)cc2)n1
active: [10]; [18] 98%
inactive: [1]; at 1.2 µM 16% | [1]; at 3.7 µM 6% | [1]; at 11.0 µM 16% | [1]; at 33.0 µM 14% | [1]; at 100.0 µM 17% | [2]; at 1.2 µM -52% | [2]; at 3.7 µM -3% | [2]; at 11.0 µM 0% | [2]; at 33.0 µM -1% | [2]; at 100.0 µM -1% | [3]; at 1.2 µM 1% | [3]; at 3.7 µM 8% | [3]; at 11.0 µM 6% | [3]; at 33.0 µM 3% | [3]; at 100.0 µM 4% | [4]; at 1.2 µM 1% | [4]; at 3.7 µM 3% | [4]; at 11.0 µM 5% | [4]; at 33.0 µM 3% | [4]; at 100.0 µM -1% | [5]; at 1.2 µM -1% | [5]; at 3.7 µM 0% | [5]; [17] 3% | [5]; at 11.0 µM 0% | [5]; at 33.0 µM -1% | [5]; [18] 38% | [5]; at 50.0 µM 39.2% | [5]; at 100.0 µM 1% | [6]; at 1.2 µM -3% | [6]; at 3.7 µM -5% | [6]; [17] 6% | [6]; at 11.0 µM -1% | [6]; at 33.0 µM 4% | [6]; [18] 22% | [6]; at 50.0 µM 48.2% | [6]; at 100.0 µM -3% | [7]; at 1.2 µM 0% | [7]; at 3.7 µM 4% | [7]; at 11.0 µM 3% | [7]; at 33.0 µM 0% | [7]; at 100.0 µM 2% | [8]; [17] 1% | [8]; [18] 12% | [8]; at 50.0 µM 55.3% | [9]; [17] -21% | [9]; [18] 45% | [9]; at 50.0 µM 10.1% | [10]; at 1.2 µM -3% | [10]; at 3.7 µM -5% | [10]; [17] -7% | [10]; at 11.0 µM -4% | [10]; at 33.0 µM -6% | [10]; at 50.0 µM 31.8% | [10]; at 100.0 µM -7% | [11]; at 1.2 µM -4% | [11]; at 3.7 µM 2% | [11]; at 11.0 µM 4% | [11]; at 33.0 µM -1% | [11]; at 100.0 µM -2% | [12]; at 1.2 µM -2% | [12]; at 3.7 µM -1% | [12]; at 11.0 µM 0% | [12]; at 33.0 µM -2% | [12]; at 100.0 µM -3% | [13]; at 1.2 µM 3% | [13]; at 3.7 µM 7% | [13]; at 11.0 µM 7% | [13]; at 33.0 µM 6% | [13]; at 100.0 µM 4% | [14]; [17] 13% | [14]; [18] 14% | [14]; at 50.0 µM 59.9% | [15]; at 1.2 µM 9% | [15]; at 3.7 µM 10% | [15]; at 11.0 µM 19% | [15]; at 33.0 µM 19% | [15]; at 100.0 µM 15%

Clc1ccc(/C(=C\c2ccccc2)Cn2ccnc2)cc1
inactive: [1]; at 1.2 µM 18% | [1]; at 3.7 µM 34% | [1]; at 11.0 µM 53% | [2]; at 1.2 µM 9% | [2]; at 3.7 µM 12% | [2]; at 11.0 µM 28% | [2]; at 33.0 µM 20% | [2]; at 100.0 µM 39% | [3]; at 1.2 µM 26% | [3]; at 3.7 µM 54% | [4]; at 1.2 µM 14% | [4]; at 3.7 µM 22% | [4]; at 11.0 µM 60% | [5]; at 1.2 µM 22% | [5]; at 3.7 µM 34% | [5]; [17] 52% | [5]; at 11.0 µM 54% | [6]; at 1.2 µM 11% | [6]; at 3.7 µM 21% | [6]; [17] -14% | [6]; at 11.0 µM 37% | [6]; at 33.0 µM 54% | [6]; at 100.0 µM 67% | [8]; [17] 30% | [16]; at 1.2 µM 11% | [16]; at 3.7 µM 21% | [16]; at 11.0 µM 48% | [9]; [17] 26% | [10]; at 1.2 µM 10% | [10]; at 3.7 µM 32% | [10]; [17] 51% | [10]; at 11.0 µM 44% | [11]; at 1.2 µM 20% | [11]; at 3.7 µM 29% | [11]; at 11.0 µM 46% | [11]; at 33.0 µM 54% | [12]; at 1.2 µM 5% | [12]; at 3.7 µM 19% | [12]; at 11.0 µM 39% | [12]; at 33.0 µM 51% | [13]; at 1.2 µM 44% | [13]; at 3.7 µM 54% | [13]; at 11.0 µM 69% | [14]; [17] 42% | [15]; at 1.2 µM 46% | [15]; at 3.7 µM 64%
active: [1]; at 33.0 µM 86% | [1]; at 100.0 µM 76% | [3]; at 11.0 µM 92% | [3]; at 33.0 µM 95% | [3]; at 100.0 µM 96% | [4]; at 33.0 µM 71% | [4]; at 100.0 µM 87% | [5]; at 33.0 µM 84% | [5]; [18] 92% | [5]; at 50.0 µM 79% | [5]; at 100.0 µM 85% | [6]; [18] 88% | [6]; at 50.0 µM 82.3% | [8]; [18] 95% | [8]; at 50.0 µM 79.7% | [16]; at 33.0 µM 75% | [16]; at 100.0 µM 74% | [9]; [18] 92% | [9]; at 50.0 µM 73.2% | [10]; at 33.0 µM 72% | [10]; [18] 97% | [10]; at 50.0 µM 88.2% | [10]; at 100.0 µM 89% | [11]; at 100.0 µM 77% | [12]; at 100.0 µM 74% | [13]; at 33.0 µM 90% | [13]; at 100.0 µM 83% | [14]; [18] 94% | [14]; at 50.0 µM 78.6% | [15]; at 11.0 µM 81% | [15]; at 33.0 µM 93% | [15]; at 100.0 µM 92%
